# Results: PubChem BioAssay (Tox21)
# “And” between values parts separate entries of the source, which are not always exact repeats. Equal values may be shown once. Inconclusive results are not listed. The source made the active and inactive calls. Calls come from the whole dose curve; as a rule, active = well fitted inhibition curve with a large enough effect in the repeat runs; inconclusive = weak or mixed curves; inactive = no such curve, though single readings can be large or run the other way.
# Assay: qHTS assay to identify small molecule antagonists of the estrogen related receptor (ERR) signaling pathway from Tox21 library (AID 1224848); note: nearly all actives have a fitted effect of over 50% in size
# Details: ERR reporter cell line, luciferase antagonist mode, 18 h; series mostly up to 92.4 µM; activity, negative = inhibition: at the top concentration
# Source text: U.S. Tox21 Program National Center for Advancing Translational Sciences [NCATS] NIH Chemical Genomics Center [NCGC] U.S. Environmental Protection Agency [EPA] National Institutes of Environmental Health Sciences [NIEHS] National Toxicology Program [NTP] U.S. Food and Drug Administration [FDA] Tox21 Assay Overview: Estrogen related receptors (ERRs), the first orphan nuclear receptors discovered, play an important role in the control of cellular energy metabolism. ERRs are required for high-energy production in response to the environmental challenges. ERR-alpha was also identified as an adverse marker for breast cancer progression; ERR-alpha-positive tumors have a poor prognosis. To screen and to identify environmental compounds that perturb the ERR signaling pathways could provide valuable information for potential therapeutic or preventive measures in the treatment of metabolic disease. For identifying ERR antagonists, ERR cell line (provided by NTP) has been used to screen Tox21 10K library.
# Tox21 Assay Protocol Summary: The ERR cells were dispensed at 2,000 cells/5 ul/well in 1536-well white plates using a Multidrop dispenser. After the assay plates were incubated at a 37 C/5% CO2 incubator for 6 hours, 23 nL of compounds dissolved in DMSO, positive and negative controls or DMSO only was transferred to the assay plate by a pin tool. The plates were incubated at 37 C for 18 hours. 4 ul/well of One-Glo reagent was added into the assay plates using a Flying Reagent Dispenser. After 30-minute incubation at room temperature, the luminescence intensity in the plates was measured using a ViewLux plate reader.
# % is set by controls: 0 for no effect and ±100 for the full control effect; potency is the fitted concentration of half-maximal effect.
Compound,Potency,"activity, negative = inhibition"
C#C[C@]1(OC(C)=O)CC[C@H]2[C@@H]3CCC4=C[C@@H](OC(C)=O)CC[C@@H]4[C@H]3CC[C@@]21C,23.7 µM (active),
CCCCCCC1CCCC(=O)O1 (stereo not given),,-1.32% (inactive)
CC(C)Cn1cnc2c(N)nc3ccccc3c21,,-22% [at 19 µM] (inactive)
Nc1ccc(NCCO)c([N+](=O)[O-])c1,,-28.5% (inactive)
CCCCCCCCCCCCCCCC[N+](C)(C)CC,17.3 µM (active) and 10.6 µM (active),
O=C(O)c1cccc(C(F)(F)F)c1,,-4.53% (inactive)
CN1CCN2c3ccccc3Cc3ccccc3C2C1 (stereo not given),,-16.2% [at 42.5 µM] (inactive)
O=S(=O)(O)c1ccc(Nc2nc(Nc3ccc(/C=C/c4ccc(Nc5nc(Nc6ccc(S(=O)(=O)O)cc6)nc(N(CCO)CCO)n5)cc4S(=O)(=O)O)c(S(=O)(=O)O)c3)nc(N(CCO)CCO)n2)cc1,,9.02% [at 42.5 µM] (inactive)
OC[C@@H](O)[C@@H](O)CO,,4.74% (inactive)
CCCCCCOC(=O)C(C)CC (stereo not given),,0.0435% (inactive)
Cc1nc(-c2ccc(Cl)cc2)oc1COC(C)(C)C(=O)O,,1.14% [at 42.5 µM] (inactive)
CCOC(=O)NNc1ccc(N(CC)CC(C)O)nn1 (stereo not given),,0.819% [at 42.5 µM] (inactive)
OC1CCC(C2CCCCC2)CC1 (stereo not given),,-2.31% (inactive)
CCO[C@@H]1O[C@H](C(COCc2ccccc2)OCc2ccccc2)[C@H](OCc2ccccc2)[C@H]1O (stereo not given in full),29.8 µM (active),
O=C(O)O,,10.7% [at 8.39 µM] (inactive)
O=[N+]([O-])c1ccc(O)cc1C(F)(F)F,6.11 µM (active),
C#CC1(O)CC[C@H]2[C@@H]3CCC4=CCCC[C@@H]4[C@H]3CC[C@@]21C (stereo not given in full),61.1 µM (active) and 26.6 µM (active),
Cc1c(N)cccc1C(F)(F)F,,9.7% [at 42.5 µM] (inactive)
Cc1c(F)c(N2CCNC(C)C2)cc2c1c(=O)c(C(=O)O)cn2C1CC1 (stereo not given),,15% [at 42.5 µM] (inactive)
CCCCCCCC/C=C\CCCCCCCCN,,-5.47% [at 42.5 µM] (inactive)

Compound,Potency,"activity, negative = inhibition"
COc1ccc2c(c1)c(CC(=O)OC/C=C(\C)CC/C=C(\C)CCC=C(C)C)c(C)n2C(=O)c1ccc(Cl)cc1,,-0.39% [at 42.5 µM] (inactive)
CN(C)C(=O)COC(=O)Cc1ccc(OC(=O)c2ccc(N=C(N)N)cc2)cc1,,-1.92% [at 42.5 µM] (inactive)
Cc1cc(-c2ccc(N=Nc3cc(S(=O)(=O)O)c4ccccc4c3N)c(C)c2)ccc1N=Nc1cc(S(=O)(=O)O)c2ccccc2c1N,5.48 µM (active),
Cc1cc(C(C#N)c2ccc(Cl)cc2)c(Cl)cc1NC(=O)c1cc(I)cc(I)c1O (stereo not given),26.6 µM (active),
O=C1C(c2[nH]c3ccc(S(=O)(=O)O)cc3c2O)=Nc2ccc(S(=O)(=O)O)cc21,,-12.2% (inactive)
COc1cc(C)ccc1O,,8.35% (inactive)
CC1=Nc2ccccc2C1(C)C,,27.2% (inactive)
CC(C)=CCNc1ncnc2c1ncn2[C@@H]1O[C@H](CO)[C@@H](O)[C@H]1O,10.6 µM (active),
[Cl][Pt-2]([Cl])([Cl])[Cl],,-15.9% (inactive)
CCC(COC(=O)CCS)(COC(=O)CCS)COC(=O)CCS,,5.4% (inactive)
CC(C)=CCC1=C(O)c2ccccc2C(=O)C1=O,1.92 µM (active),
Nc1nc(-c2ccccc2)cs1,,60.8% (inactive)
S=c1nccc[nH]1,,-13.3% (inactive)
Cc1c2ccccc2c(C)c2c1ccc1ccccc12,30.3 µM (active) and 61.1 µM (active),
O=S(=O)(O)c1ccccc1/C=C/c1ccc(-c2ccc(/C=C/c3ccccc3S(=O)(=O)O)cc2)cc1,,6.29% (inactive)
Cc1cc(-n2nc3ccc(Cl)cc3n2)c(O)c(C(C)(C)C)c1,,2.29% [at 42.5 µM] (inactive)
CCCCCCCCCCCCOCCOCCOCCOCCOCCOCCOCCOCCOCCO,2.98 µM (active),
Cc1ccc(N/N=c2\c(=O)cc/c(=N\Nc3ccc(S(=O)(=O)O)cc3)c2=O)c(C)c1,,-11.1% (inactive)
CC(C)OC(=O)C(O)(CC(=O)O)CC(=O)O,,6.63% (inactive)
CN(C)Cc1ccccc1O,,0.838% (inactive)
